Most compounds without a hit are left out; they make up all but 3.2% or so of the library.
LmPK inhibitor = LmPK (Leishmania mexicana) enzyme inhibition | Potency, µM (highest dose often 57.5 µM), for inactives: top-dose activity change, negative = inhibition, actives largely listed as inhibitors | AID 1721 | purified LmPK, Kinase-Glo ATP luminescence, 1 h | hit rate 0.37% among 290,000
Target sequence (Q27686 whole entry, looked up): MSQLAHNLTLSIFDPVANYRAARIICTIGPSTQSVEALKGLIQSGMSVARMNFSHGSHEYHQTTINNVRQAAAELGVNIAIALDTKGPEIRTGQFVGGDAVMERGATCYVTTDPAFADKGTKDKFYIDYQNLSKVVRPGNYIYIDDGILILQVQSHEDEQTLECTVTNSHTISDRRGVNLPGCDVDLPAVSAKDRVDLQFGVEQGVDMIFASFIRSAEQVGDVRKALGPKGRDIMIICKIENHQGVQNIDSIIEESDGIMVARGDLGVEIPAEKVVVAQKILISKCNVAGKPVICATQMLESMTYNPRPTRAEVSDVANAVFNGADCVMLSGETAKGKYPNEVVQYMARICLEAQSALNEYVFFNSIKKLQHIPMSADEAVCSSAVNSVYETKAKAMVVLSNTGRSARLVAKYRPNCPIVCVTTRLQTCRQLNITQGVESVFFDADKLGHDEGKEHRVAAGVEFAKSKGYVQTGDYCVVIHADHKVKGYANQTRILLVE
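Kinase-Glo luminescence read after 1 h RT reaction of 0.1 nM LmPK with 0.5 mM PEP and 0.1 mM ADP. Activity scaled between uninhibited and enzyme-free controls.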
AMA1 RON2 block = inhibitors of Plasmodium falciparum AMA1-RON2 interaction; AlphaScreen AMA1-biotinylated RON2 peptide binding; Potency, µM (highest dose often 58.2 µM), for the others: top-dose activity change, negative = inhibition, actives largely listed as inhibitors; hit rate 0.2% among 360,000; AID 720542;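 further: 0% = vehicle wells and -100% = peptide control; nearly all actives have a fitted effect of over 45% in size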
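AMA1 (3D7) with his tag at 25 nM final met compounds first, then biotinylated RON2 peptide at 25 nM; detection used donor plus acceptor beads, 10 µg/mL apiece, read by AlphaScreen after 30 min at room temperature.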
Sm TGR inh = inhibitors of Schistosoma mansoni thioredoxin glutathione reductase; Potency, µM (highest dose often 114 µM), without a hit: at the highest dose activity change, negative = inhibition, most hits filed as inhibitors; AID 485364; Q962Y6; hit rate 3% among 360,000; purified TGR, DTNB reduction, TNB absorbance 405 nm; further: nearly all actives have a fitted effect of over 60% in size
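Kinetic colorimetric format: TGR-catalysed, NADPH-driven DTNB reduction monitored via TNB absorbance. Enzyme dispensed at 20 nM; compound exposure 15 min at room temperature before reaction start.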
RE007 growth inh = less growth of the S. pombe RE007 Vpr strain. S. pombe RE007 Vpr strain, BacTiter-Glo ATP luminescence, 24 h. Potency, µM (doses to about 92.2 µM), for the others: at the top dose activity change, negative = less growth, most hits filed as inhibitors. hit rate 0.21% among 360,000; active means well fitted falling curve with a large enough effect; inconclusive means small, poorly fitted or top-dose-only effect; inactive means no such curve, though single readings can be large or run the other way; further: nearly all actives have a fitted effect of over 50% in size
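Fission yeast RE007 carrying one integrated HIV-1 vpr copy, seeded at OD 0.01 in PMG+AL medium with 23 nL pinned compound. Grown 24 h at 30 degrees; viability read by BacTiter-Glo luminescence after 5 min.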
TbPYK inhibitor = T. brucei pyruvate kinase inhibition. Q57TT1. TbPYK enzyme, Kinase-Glo Plus ATP luminescence, 45 min. Potency, µM (titrated, usually from 76.8 µM), inactives show at the highest dose activity, negative = inhibition, usual class: inhibitors. hit rate 0.12% among 410,000; further: nearly all actives have a fitted effect of over 50% in size
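Enzyme and substrate buffer are dispensed first and compound is pin-transferred. ADP at 130 uM final then starts the reaction, which runs 45 min at room temperature. Detection reagent is added for 10 min before luminescence is imaged.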
Starred values were filed as active, the others as inactive; ? = inconclusive; . = not tested or not shown; [ ] = another dose, or the depositor's remark. Unless noted, the call rests on the fitted dose curve; in most records, active means well fitted curve in the direction sought with a large enough effect; inconclusive means small, poorly fitted or top-dose-only effect, or another doubt; inactive means no such curve, though single readings can be large; an effect the other way counts as inactive or inconclusive. Unless noted, on the % scale 0 is the no-effect control and ±100 the full control effect; potency means the concentration at half of the fitted maximal effect.

SMILES	LmPK inhibitor	AMA1 RON2 block	Sm TGR inh	RE007 growth inh	TbPYK inhibitor
NC(N)=NS(=O)(=O)c1ccc(NC(=S)NC(=O)c2ccc(Br)cc2)cc1	6%	72%	-35%	8%	1%
CCCS(=O)(=O)c1nc(S(=O)(=O)c2ccc(C)cc2)c(N2CCC(C(N)=O)CC2)s1	1%	-6%	45µM*	6%	2%
COC(=O)CCCCC(=O)OC	.	12%	-1%	-2%	1%
CC(=O)c1ccc(OCC(=O)OCc2cc(-c3ccco3)on2)cc1	.	7%[11.6 µM]	50µM*	-28%	-4%
COc1ccc(C(CC(=O)NCc2ccccc2)N2Cc3ccccc3C2=O)cc1 (stereo not drawn)	.	.	5%	.	0%
COc1ccc(N2C(=O)C3C(C2=O)C(C(=O)c2ccc(Cl)cc2)N2CCCC32)cc1 (stereo not drawn)	9%	-7%	25µM*	-28%	?
CCOC(=O)C(NC(=O)c1ccc(F)cc1)(Nc1sc2c(c1C(N)=O)CCC2)C(F)(F)F (stereo not drawn)	-4%	6%	?	10%	-6%
COc1ccc(C(=O)N/N=C(\C)c2ccc3c(c2)C2C=CCC2C(c2ccccc2)N3)cc1 (stereo not drawn)	-4%	-8%	10µM*	-12%	-17%
O=C(CN1CCCN(S(=O)(=O)c2ccc(F)cc2)CC1)Nc1c(Cl)cccc1Cl	-2%	12%	-28%	30%	-2%
COc1cc(OC)cc(-c2c(C#Cc3ccsc3)c3cc(-c4ccc5cc[nH]c5c4)ccc3n2C)c1	.	-1%	25µM*	-8%	2%
CC1(C)CC(=O)C(C=NCCN2CCN(C(=O)Cc3ccccc3)CC2)=C(O)C1	9%	50%	5%[11.4 µM]	4%	-1%
Cc1ccc(/C=C2/NC(=O)N(Cc3ccc(Br)cc3)C2=O)o1	-2%	56%	50µM*	.	?
N/C(=N\OC(=O)c1cccc(Br)c1)c1ccccn1	?	85%	7%	-24%	-11%
COc1ccc(N2c3ccccc3CN(Cc3ccccc3)[C@@H](C)[C@H]2Cc2cccnc2)cc1	.	14µM*	.	15%	-10%
CC(C)(C)c1ccc(O)c(N=Cc2cc3c(cc2[N+](=O)[O-])OCO3)c1	1.6µM*	57%	-28%	9%	?
COC(=O)c1sc(N2C(=O)c3oc4ccc(C)cc4c(=O)c3C2c2ccc(OC)cc2)nc1C (stereo not drawn)	.	.	7%	.	2%
O=C(NCC1CCCO1)c1cc(-c2ccco2)nc2ccccc12 (stereo not drawn)	5%	-20%	35µM*	-13%	-7%
CCOc1ccc(-c2cc(NC(=O)c3cccc(Cl)c3)c(C(=O)OC)s2)cc1	.	.	-2%	.	4%
S=C(NCCc1ccccc1)NCCc1ccccc1	4%	-4%	3%	6%	-8%
COC(=O)C1=C(C(=O)OC)[C@@H]2N(C)c3ccc(OC)cc3[C@@]23C[C@@H](C(=O)OC)N(S(=O)(=O)c2ccc(C(F)(F)F)cc2)C3=N1	6%[11.5 µM]	.	.	.	.
Cc1ccc(Cl)cc1NC(=O)N1CCC(CN2CCCCCC2)CC1	.	.	?	.	3%
CCOC(=O)c1cccc(S(=O)(=O)N(CCO)Cc2cc3cc(OC)ccc3[nH]c2=O)c1	2%	-2%	-13%	2%	1%
O=C(Cc1ccc(Cl)cc1)NC1CC(=O)N(c2ccc3c(c2)OCCO3)C1 (stereo not drawn)	.	.	-3%	.	-2%
C=CCNC(=S)Nc1cccc([N+](=O)[O-])c1	1%	15%	32µM*	.	-4%
CCc1cc2c(=O)n(Cc3ccco3)c(SCC(=O)N3CCCc4ccccc43)nc2s1	-2%	-18%	25µM*	1%	-10%
O=C(C[n+]1cc(Br)cc(Br)c1)c1cccc([N+](=O)[O-])c1	-9%	1%	10µM*	-11%	7%
CCCCCn1c(=O)c2ccccc2n2c(CCl)nnc12	-3%	3%	14µM*	8%	5%
CCn1c(C(c2ccccc2)c2ccccc2)n[nH]c1=S	-18%	38%	-17%	9%	8.9µM*
Oc1ccc(CCc2n[nH]c(=S)n2-c2ccc(F)cc2)cc1	7.9µM*	65%	-3%	11%	?
